Holding throughout (conditions): mRNA level, 48 h; actives raise or lower the signal
Read-out in experiment [1]: ATP-citrate lyase (ACLY), ACLY (gene 47)
As to the kind of experiment: LTEA_HepaRG_ACLY: Life Technologies and Expression Analysis (LTEA) Assay for ATP-citrate lyase (ACLY) using HepaRG (AID 2283466). Summed up: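 qRT-PCR readout of ACLY transcript after 48 h chemical treatment of HepaRG cells; expression normalized to three housekeeping genes. Eight-point half-log series, highest 100 uM, 0.5% DMSO vehicle. Gain or loss fitted against DMSO baseline.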

Read-out in experiment [2]: Peroxisomal acyl-coenzyme A oxidase 1 (ACOX1) gene, ACOX1 (gene 51)
As to the kind of experiment: LTEA_HepaRG_ACOX1: Life Technologies and Expression Analysis (LTEA) Assay for Peroxisomal acyl-coenzyme A oxidase 1 (ACOX1) gene using HepaRG (AID 2283467). In short, it runs like this:
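HepaRG, 48 h chemical exposure, 8-pt half-log series from 100 uM top, 0.5% DMSO vehicle, duplicates. Readout: ACOX1 mRNA by Fluidigm qRT-PCR, housekeeping-normalized; bidirectional fit vs DMSO baseline.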

Read-out in experiment [3]: Alkaline Phosphatase, Placental (ALPP) gene, ALPP (gene 250)
The experiment is described as follows: LTEA_HepaRG_ALPP: Life Technologies and Expression Analysis (LTEA) Assay for Alkaline Phosphatase, Placental (ALPP) gene using HepaRG (AID 2283468).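 As to AC50: differentiated human HepaRG liver cells in serum-free induction medium; ALPP transcript by TaqMan qRT-PCR normalized to ACTB GAPDH and POLR2A.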 Summed up:
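Using human liver HepaRG cells, chemicals are tested in duplicate over 48 h at half-log concentrations topping at 100 uM; phenobarbital 1 mM serves as induction control. ALPP mRNA change by qRT-PCR, bidirectional fit against vehicle.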

Read-out in experiment [4]: Bcl-2 (BAD) gene, BAD (gene 572)
The experiment is described as follows: LTEA_HepaRG_BAD: Life Technologies and Expression Analysis (LTEA) Assay for Bcl-2 (BAD) gene using HepaRG (AID 2283469). In short, it runs like this: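 HepaRG, 48 h exposure, 8-pt half-log curve from 100 uM in 0.5% DMSO, duplicates. Readout: TaqMan qRT-PCR for BAD mRNA, housekeeping-normalised (ACTB/GAPDH/POLR2A); gain or loss fitted against DMSO baseline.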

Read-out in experiment [5]: Bcl-2 (BAX) gene, BAX (gene 581)
The experiment is described as follows: LTEA_HepaRG_BAX: Life Technologies and Expression Analysis (LTEA) Assay for Bcl-2 (BAX) gene using HepaRG (AID 2283470). Summed up: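 qRT-PCR read-out of BAX mRNA, normalized to three housekeeping genes, after 48 h chemical exposure of human HepaRG cells in serum-free induction medium; eight-point half-log series, top 100 uM, 0.5% DMSO vehicle; bidirectional fit versus DMSO.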

Read-out in experiment [6]: adenosine kinase (ADK) gene, ADK (gene 132)
The experiment is described as follows: LTEA_HepaRG_ADK: Life Technologies and Expression Analysis (LTEA) Assay for adenosine kinase (ADK) gene using HepaRG (AID 2283471). In short, it runs like this:
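Read-out is ADK transcript level measured by qRT-PCR and normalised to three housekeeping genes. Cells are human HepaRG, dosed for 48 h at up to 100 uM in 0.5% DMSO. Gain or loss of signal is fitted against DMSO controls.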

Read-out in experiment [7]: Alpha-fetoprotein (AFP) gene, AFP (gene 174)
The experiment is described as follows: LTEA_HepaRG_AFP: Life Technologies and Expression Analysis (LTEA) Assay for Alpha-fetoprotein (AFP) gene using HepaRG (AID 2283472).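 As to AC50: AFP transcript by TaqMan qRT-PCR normalized to ACTB GAPDH and POLR2A.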 Summed up: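 qRT-PCR (Fluidigm TaqMan) readout of AFP transcript, normalized to three housekeeping genes, fitted bidirectionally against 0.5% DMSO baseline. HepaRG cells received chemicals for 48 h in serum-free induction medium, top concentration 100 uM, half-log steps.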

Read-out in another experiment: BCL2L11 (gene 10018)
The experiment is described as follows: LTEA_HepaRG_BCL2L11: Life Technologies and Expression Analysis (LTEA) Assay for Bcl-2 (BCL2L11) gene using HepaRG (AID 2283473). Summed up:
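Human hepatic HepaRG cultures are treated 48 h with test chemicals (maximum 100 uM, 0.5% DMSO vehicle). Expression of BCL2L11 is measured by qRT-PCR against ACTB, GAPDH and POLR2A, with activity in either direction scored relative to vehicle.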

Read-out in experiment [8]: Apolipoprotein A-V (APOA5) gene, APOA5 (gene 116519)
As to the kind of experiment: LTEA_HepaRG_APOA5: Life Technologies and Expression Analysis (LTEA) Assay for Apolipoprotein A-V (APOA5) gene using HepaRG (AID 2283474). Summed up: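 Concentration-response of APOA5 expression in HepaRG: eight half-log doses to 100 uM, 48 h, qRT-PCR normalized to ACTB/GAPDH/POLR2A, bidirectional fitting with 0.5% DMSO as baseline.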

Read-out in experiment [9]: Apoptosis regulator Bcl-2 (Homo sapiens) (UniProt P10415)
The experiment is described as follows: LTEA_HepaRG_BCL2: Life Technologies and Expression Analysis (LTEA) Assay for Bcl-2 gene using HepaRG (AID 2283475). In short, it runs like this:
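qRT-PCR read-out (Fluidigm TaqMan) of BCL2 transcript, normalised to three housekeeping genes, after 48 h chemical exposure of HepaRG cells; 8-point half-log series, top 100 uM, 0.5% DMSO vehicle. Gain or loss of signal fitted relative to DMSO baseline.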

SMILES strings stand for the structures. The source made the active and inactive calls. The calls were made as follows: active = hit-call score of the fitted dose curve at least 0.9, where 1 is the maximum; inactive = score below 0.9.

Apoptosis regulator Bcl-2 (Homo sapiens), sequence (P10415 whole entry, looked up): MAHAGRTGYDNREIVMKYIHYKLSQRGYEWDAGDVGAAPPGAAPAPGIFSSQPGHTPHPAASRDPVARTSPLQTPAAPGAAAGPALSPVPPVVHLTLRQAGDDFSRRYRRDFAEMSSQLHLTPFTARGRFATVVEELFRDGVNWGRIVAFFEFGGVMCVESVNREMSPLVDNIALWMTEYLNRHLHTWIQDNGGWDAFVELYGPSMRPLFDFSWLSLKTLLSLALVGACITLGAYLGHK

`Cc1ccc(S(=O)(=O)O)cc1C`: the result in experiment [1], in experiment [2], in experiment [3], in experiment [4], in experiment [5] and in experiment [6] was inactive. In addition, the outcome (in experiment [7]; with BCL2L11 (gene 10018); in [8]; in experiment [9]) was inactive.

Regarding `On1ccccc1=S`, the molecule was classed as inactive in experiment [1], in experiment [2], in experiment [3], in experiment [4], in experiment [5] and in experiment [6]. Besides, the molecule was classed as inactive (in experiment [7]; with BCL2L11 (gene 10018); in experiment [8]; in experiment [9]).

On to `CCCCC(CC)COC(=O)c1ccc(C(=O)OCC(CC)CCCC)cc1` (stereo not given), for which the molecule was called inactive in [1], in experiment [2], in experiment [3], in experiment [4], in experiment [5] and in experiment [6]. The call (in experiment [7]; with BCL2L11 (gene 10018); in experiment [8]; in experiment [9]) was inactive.

Take `C[C@](N)(Cc1ccc(O)c(O)c1)C(=O)O`: the molecule was classed as inactive in experiment [1], in experiment [2], in experiment [3], in [4], in [5] and in [6]. Also, the molecule was called inactive (in experiment [7]; with BCL2L11 (gene 10018); in experiment [8]; in experiment [9]).

In the case of `COC(=O)c1c(Cl)c(Cl)c(C(=O)OC)c(Cl)c1Cl`, the molecule was called inactive in experiment [1], in [2], in experiment [3], in experiment [4], in experiment [5] and in experiment [6]. Moreover, the call (in experiment [7]; in the experiment with BCL2L11 (gene 10018); in experiment [8]; in experiment [9]) was inactive.

In general, AC50 refers to the concentration at which the activity in the assay is half-maximal. On to `CC[C@H](C)C(=O)O[C@H]1C[C@@H](C)C=C2C=C[C@H](C)[C@H](CC[C@@H]3C[C@@H](O)CC(=O)O3)[C@H]21`, for which the AC50 is 14.8 µM (active) in experiment [1] and 9.92 µM (active) in experiment [8]. In addition, the result in experiment [2], in experiment [3], in experiment [4], in experiment [5], in [6] and in experiment [7] was inactive. Also, the call (with BCL2L11 (gene 10018); in experiment [9]) was inactive.

Take `CC(C)CCCCCCCOC(=O)CCCCC(=O)OCCCCCCCC(C)C`: the result in experiment [1], in experiment [2], in [3], in [4], in experiment [5] and in experiment [6] was inactive. Also, the outcome (in experiment [7]; with BCL2L11 (gene 10018); in [8]; in [9]) was inactive.

Regarding `CCCN(C1CCN(C(=O)C2CCNCC2)CC1)[C@@H]1CCc2ccc(OC)cc2C1`, the result (in [1]; in experiment [4]; in experiment [5]; in [6]; with BCL2L11 (gene 10018); in experiment [9]) was inactive. Further, the half-maximal activity concentration (AC50) was 33.1 µM (active) in experiment [2], 50 µM (active) in experiment [3], 76.2 µM (active) in experiment [7] and 77.4 µM (active) in [8].

Take `CC(=O)c1ccc2c(c1)[C@H](NC(=O)c1ccc(F)cc1)[C@@H](O)C(C)(C)O2`: the molecule was classed as inactive in experiment [1], in experiment [2], in experiment [3], in experiment [4], in [5] and in [6]. The outcome (in [7]; in the experiment with BCL2L11 (gene 10018); in experiment [8]; in [9]) was inactive.

On to `C=CC(=C)CCC=C(C)C`, for which the molecule was called inactive in experiment [1], in [2], in [3], in experiment [4], in [5] and in [6]. In addition, the outcome (in [7]; in the experiment with BCL2L11 (gene 10018); in experiment [8]; in [9]) was inactive.

As for `CNCc1ccc(NC(=O)c2c[nH]c3c2C(=O)CCC3)cc1`, the molecule was called inactive in experiment [1], in [2], in [3], in [4], in experiment [6] and in experiment [7]. Moreover, the outcome (in the experiment with BCL2L11 (gene 10018); in [8]; in experiment [9]) was inactive.

For the molecule `CCOc1cccc(-n2cc(C(=O)N3CCN(c4cc(C(=O)O)c5ccccc5c4)CC3)nc2-c2ccc(C)cc2)c1`, the AC50 was 86.6 µM (active) in experiment [1]; 70.1 µM (active) in experiment [2]; 24.1 µM (active) in [3]; 12.5 µM (active) in experiment [5]; 82.9 µM (active) in experiment [6]; 29.8 µM (active) in experiment [7]. The concentration at half-maximal activity (AC50) in the experiment with BCL2L11 (gene 10018) is 87.8 µM (active); in experiment [8] it was 64.2 µM (active); in experiment [9], 84.5 µM (active). In [4], the result was inactive.

Turning to `O=C(O)c1cc(N=Nc2ccc(S(=O)(=O)Nc3ccccn3)cc2)ccc1O`, the molecule was classed as inactive in experiment [1], in experiment [2], in experiment [3], in experiment [4], in experiment [5] and in experiment [6]. Moreover, the outcome (in experiment [7]; with BCL2L11 (gene 10018); in experiment [8]; in experiment [9]) was inactive.

In the case of `COC(=O)c1ccccc1O`, the outcome in experiment [1], in experiment [2], in experiment [3], in experiment [4], in [5] and in experiment [6] was inactive. In addition, the molecule was called inactive in experiment [7], in experiment [8] and in experiment [9].

Take `COc1cccc(-c2ccc(/C=C\CN3CCCCCC3)cc2Cl)c1`: the molecule was classed as inactive (in experiment [1]; in experiment [4]; in experiment [6]; in experiment [7]; with BCL2L11 (gene 10018)). The AC50 was 45.2 µM (active) in experiment [2]; 45.2 µM (active) in experiment [3]; 74.5 µM (active) in experiment [5]; 71.7 µM (active) in experiment [8]; 67.4 µM (active) in [9].

Regarding `Fc1ccccc1[C@@H](F)COC1CCC(Nc2ncnc3[nH]ncc23)CC1` (stereo not given in full), the outcome (in [1]; in experiment [4]; with BCL2L11 (gene 10018)) was inactive. The AC50 in [2] was 34.1 µM (active); in experiment [3], 23.1 µM (active); in experiment [5] it was 50 µM (active); in experiment [6], 50 µM (active); in experiment [7], 27.2 µM (active); in [8], 50 µM (active). In addition, in [9], the half-maximal activity concentration (AC50) was 30.7 µM (active).

Turning to `COC(=O)CC(=O)OC`, the molecule was classed as inactive (in [1]; in experiment [2]; in [3]; in [4]; in [6]; with BCL2L11 (gene 10018)). In addition, the outcome in [8] and in experiment [9] was inactive. The AC50 in [7] is 50 µM (active).

As for `Cn1cnc([N+](=O)[O-])c1Sc1ncnc2nc[nH]c12`, the outcome in experiment [1], in experiment [2], in experiment [3], in experiment [4], in experiment [6] and in [9] was inactive. In addition, the AC50 in experiment [7] is 5.38 µM (active); with BCL2L11 (gene 10018) it was 7.34 µM (active); in experiment [8], 15.8 µM (active).

For `CN(C)c1ccc(N=NS(=O)(=O)O)cc1`, the outcome in experiment [1], in experiment [3], in experiment [4], in [5], in [6] and in experiment [7] was inactive. The call (with BCL2L11 (gene 10018); in experiment [9]) was inactive. Further, the AC50 is 12.9 µM (active) in experiment [2] and 12.8 µM (active) in [8].

Regarding `CCOC(=O)COc1ccc2c(c1)CC(NCC(O)c1cccc(Cl)c1)CC2` (stereo not given), the molecule was called inactive (in experiment [1]; in experiment [2]; in [4]; in [6]; in experiment [7]; in the experiment with BCL2L11 (gene 10018)). For the same molecule, in [8], the molecule was called inactive. In addition, the figures for the AC50 in experiment [3] and in experiment [9] were 16 µM (active) and 45.8 µM (active), respectively.

Consider `O=C1CCC(N2C(=O)c3ccccc3C2=O)C(=O)N1` (stereo not given), for which the molecule was classed as inactive in [1], in experiment [2], in experiment [3], in experiment [4], in experiment [5] and in [6]. For the same molecule, the outcome (in experiment [7]; with BCL2L11 (gene 10018); in experiment [8]; in experiment [9]) was inactive.

The record behind these values is PubChem BioAssay (EPA / NIEHS).
